# Screens from PubChem BioAssay.
# APEX1 inh: blocks human APE1 abasic DNA cleavage; recombinant APE1, TAMRA/BHQ-2 abasic DNA cleavage fluorescence; Potency, µM (top dose mostly 65.8 µM), for inactives: at the highest dose activity change, negative = inhibition, hits mostly inhibitors; P27695; AID 2517; 0.35% of 350,000 active;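 note: plate controls were vehicle for no effect and reference inhibitor for full effect; nearly all actives have a fitted effect of over 55% in size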
#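 Quantitative HTS: incision of a TAMRA/BHQ-2 double-stranded substrate bearing a tetrahydrofuran abasic site by 0.75 nM APE1 raises fluorescence. Substrate 50 nM final, added after 15 min compound preincubation at room temperature; progress as third-minus-first kinetic read difference.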
# RECQ1 inh: inhibitors of human RECQ1 DNA helicase | Potency, µM (highest dose often 57.3 µM), without a hit: top-dose activity, negative = inhibition, actives largely listed as inhibitors | P46063 | RECQ1 DNA unwinding, red fluorescence kinetic read | 0.54% of 240,000 active;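 note: plate controls were vehicle for no effect and no enzyme for full effect; nearly all actives have a fitted effect of over 30% in size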
#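 50 nM RECQ1T1 preincubated 15 min with compound in Tris pH 8.0 buffer with MgCl2, DTT, Tween-20 and 2.5 ug/ml poly(dI-dC); started with 200 nM TAMRA/BHQ-2 forked duplex and 2 mM ATP. Unwinding read as fluorescence (525/598 nm), two reads 2 h apart.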
# FEN1 inh: inhibitors of human flap endonuclease 1; Recombinant FEN1 flap cleavage, fluorescence, 15 min; Potency, µM (highest dose often 114 µM), inactives show top-dose activity change, negative = inhibition, hits mostly inhibitors; 0.35% of 390,000 active; AID 588795; note: nearly all actives have a fitted effect of over 65% in size
#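 In this screen, 50 nM flap DNA substrate was added to 10 nM FEN1 pretreated with compound for 15 min at room temperature; cleavage was followed with reads at 0 and 15 min, and Hill fitting gave concentration–response parameters.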
# TDP1 block: TDP1 (human) enzyme inhibition. recombinant TDP1, AlphaScreen DNA substrate cleavage. Q9NUW8. AID 485290. Potency, µM (doses to about 130 µM), inactives show at the top dose activity change, negative = inhibition, usual class: inhibitors. 0.28% of 350,000 active; note: nearly all actives have a fitted effect of over 40% in size
# Target sequence (Q9NUW8 whole entry, looked up): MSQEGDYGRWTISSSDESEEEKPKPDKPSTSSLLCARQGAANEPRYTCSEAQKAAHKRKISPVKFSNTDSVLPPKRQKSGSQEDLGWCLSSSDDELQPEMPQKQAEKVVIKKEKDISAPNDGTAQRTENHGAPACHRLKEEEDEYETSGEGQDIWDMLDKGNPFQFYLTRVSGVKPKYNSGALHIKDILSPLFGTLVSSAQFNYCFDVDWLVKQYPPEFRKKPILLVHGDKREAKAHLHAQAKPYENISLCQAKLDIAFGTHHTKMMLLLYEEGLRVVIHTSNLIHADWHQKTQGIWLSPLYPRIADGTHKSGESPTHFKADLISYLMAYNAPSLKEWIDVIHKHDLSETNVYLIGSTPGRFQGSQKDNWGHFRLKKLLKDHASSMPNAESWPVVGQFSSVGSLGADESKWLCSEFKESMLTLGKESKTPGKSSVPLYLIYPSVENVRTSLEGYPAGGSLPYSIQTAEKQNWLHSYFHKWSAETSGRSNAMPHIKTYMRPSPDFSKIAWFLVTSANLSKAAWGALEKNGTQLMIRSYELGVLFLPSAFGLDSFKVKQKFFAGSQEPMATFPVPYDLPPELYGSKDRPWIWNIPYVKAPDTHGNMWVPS
#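 Here, a 5' biotin and 3' phosphotyrosine-FITC DNA oligonucleotide reports Tdp1 activity: intact substrate bridges AlphaScreen beads, while cleavage leaves a 3' phosphate and drops signal. All incubations at room temperature.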
# BLM helicase inh: Bloom syndrome helicase (human) inhibition; P54132; recombinant BLM DNA unwinding, fluorescence dequenching; Potency, µM (series often up to 56.1 µM), inactives show at the highest dose activity change, negative = inhibition, most hits filed as inhibitors; 0.2% of 350,000 active; AID 2528;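 note: plate controls were vehicle for no effect and no enzyme for full effect; nearly all actives have a fitted effect of over 35% in size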
# * = called active by the depositor; i = inactive; ? = inconclusive; / = not tested or not shown; ! = repeats disagree; [ ] = remark or other dose. Compounds with a hit are over-represented: about 0.92% of the library has one in this group of screens. Calls come from the whole dose curve; as a rule, active = well fitted curve in the direction sought with a large enough effect; inconclusive = small, poorly fitted or top-dose-only effect, or another doubt; inactive = no such curve, though single readings can be large; an effect the other way counts as inactive or inconclusive. Unless noted, % is set by controls: 0 for no effect and ±100 for the full control effect; potency is the fitted concentration of half-maximal effect.
SMILES,APEX1 inh,RECQ1 inh,FEN1 inh,TDP1 block,BLM helicase inh
O=c1[nH]c(=O)n(Cc2ccccc2)c2nc(-c3ccco3)cc(C(F)(F)F)c12,-6%,-15%,-10%,3%,0%
CN(C)c1cccc(S(=O)(=O)N2CCCN(S(=O)(=O)c3ccc4c(c3)OCCO4)CC2)c1,/,/,/,3%,/
COc1ccc(C2Nc3ccccc3C(=O)N2Cc2ccco2)cc1COc1c(C)cccc1C (configuration not stated),/,/,-13%,0%,/
COc1ccccc1-c1nnc(C2CCN(C(=O)c3cccc(Cl)c3)CC2)o1,/,/,-1%,6%,-3%
O=C(O)CCN1C(=O)C2CCCCC2C1=O (configuration not stated),-1%,-3%,9%,-2%,0%
C#CCOCCOCCOCCNc1nc(N2CCN(C(=O)CCCCCCCCCCNC(=O)Cn3cc(C[C@@H](C)O)nn3)CC2)nc(N2CCN(C(=O)CCCCCCCCCCNC(=O)[C@H](CCCCN)n3cc(CCCC(=O)O)nn3)CC2)n1,5%,/,1%,6%,/
CC[C@H]1OC(=O)[C@H](C)C(=O)[C@H](C)[C@@H](O[C@@H]2O[C@H](C)C[C@H](N(C)C)[C@H]2O)[C@](C)(OC)C[C@@H](C)C(=O)[C@H](C)[C@H]2N(CCCCn3cnc(-c4cccnc4)c3)C(=O)O[C@]12C,-4%,/,/,/,/
Cc1cccc(C(=O)Nc2ccc(N3CCC(CCN4CCOCC4)CC3)c(C(=O)O)c2)c1,48%,/,-12%,25µM*,2%
CC1=CCC(C(=O)O)C(C(=O)NC2CCCCC2)C1 (configuration not stated),11%,/,2%,32µM*,-6%
Cc1cnc(CNc2ncncc2-c2ccccc2C(F)(F)F)cn1,0%,6%,/,40µM*,4%
O=C1CCCC(O)=C1N=Nc1c(Cl)cc(C(F)(F)F)cc1Cl,?,13µM*,-25%,11%,-8%
CN1C(=O)N(C)C2=NNC=NC2(O)C1=O (configuration not stated),13%,-3%,/,/,28µM*
COc1ccc(CCNC(=O)C(=O)NCC(c2cccnc2)N2CCN(c3ccccc3)CC2)cc1 (configuration not stated),/,/,4%,5%,0%
O=C(CNC(=O)c1ccccc1)N[C@H](C(=O)Nc1cc(C(F)(F)F)ccc1Cl)c1ccccc1,/,/,/,1%,/
O=C(O)c1ccc(-n2cccc2/C=C2/SC(=O)N(CC(=O)N3CCCC3)C2=O)cc1,3.4µM*,/,40µM*,50µM*,-6%
COc1ccc(/C=N/Nc2nc(-c3cccnc3)nc3ccccc23)cc1OC,-6%,20µM*,?,7%,3%
Cc1ccc(-c2nc3ncccc3o2)cc1NC(=O)c1ccc(-c2cccc(Cl)c2C)o1,/,/,3%,0%[12.3 µM],-12%
N#C/C(=C\c1ccccc1OCc1ccc(C(=O)O)cc1)c1ccccc1,6%,i,-17%,0%,-7%
CCn1c2ccccc2c2cnc(N=CN(C)C)c(C#N)c21,-3%,-13%,?,0%,2%
O=C(Nc1c(Cl)cc([N+](=O)[O-])cc1Cl)c1cc(Cl)ccc1O,/,/,16%,4%,/
O=S1(=O)N=C(Oc2ccccc2-c2ccccc2)c2ccccc21,/,/,/,2%,/
O=C(OCC#CCSc1nnc(-c2cccc3ccccc23)o1)c1sccc1Cl,/,/,/,-1%,/
CCCC(=O)c1cc(O)c(O)cc1O,0.89µM*,1.1µM*,/,?,/
CC(=O)[C@@H]1[C@H]2[C@H](C(=O)[C@H]3OC[C@@H]2O3)[C@H]2C=Cc3ccccc3N21,-6%,32µM*,/,/,-16%
COc1ccc(-c2nnc(SCC(=O)NCCc3ccccc3)nc2-c2ccc(OC)cc2)cc1,/,/,8%,8%,-3%
SMILES,APEX1 inh,RECQ1 inh,FEN1 inh,TDP1 block,BLM helicase inh
CCN1/C(=C/C(C)=C/c2sc3ccccc3[n+]2CC)Sc2ccccc21,-14%,13µM*,7.1µM*,8%,?
O=C(O)COn1c(-c2ccccc2)nc2ccc([N+](=O)[O-])cc21,?,i,-5%,25µM*,-21%
CCCCCCCCCC[n+]1cccc2c3ccccc3ccc21,18%,1%,3%,6%,5%
C=CCn1c(N)c(C(=O)NCC2CCCO2)c2nc3ccccc3nc21 (configuration not stated),-2%,-8%,-12%,1%,5.6µM*
O=C(COC(=O)c1ccc(Br)o1)NCCc1ccccc1,-3%,-4%,-3%,2%,2%
O=C(COC(=O)c1cccc(OC(F)F)c1)Nc1ncccn1,-30%,/,-2%,45µM*,/
O=[N+]([O-])c1cccc2c(S(=O)(=O)N3CCOCC3)cccc12,11µM*,/,11%,20µM*,-8%
CCCCC/C=C\C=C\C(O)CCCCCCCC(=O)O (configuration not stated),2%,-1%,/,5%,-1%
CCCCCn1c(N)c(-c2nc3ccccc3o2)c2c([N+](=O)[O-])nn(C)c(=O)c21,7%,-1%,-1%,-5%,16µM*
O=C(NCCc1ccccc1Cl)c1ccc2c(=O)n(-c3ccccc3)c(=O)[nH]c2c1,/,/,-6%,3%,-3%
CCCN1C(=O)/C(=C/c2ccc(C)o2)SC1=Nc1ccc(OCC)cc1,0%,1%,-3%,9%,-6%
COc1ccc(S(=O)(=O)N2CCN(CC(=O)c3ccc(O)c(O)c3)CC2)cc1,37%,/,-11%,0%,-2%
COc1cc2c(Nc3ccc(Br)cc3F)ncnc2cc1OCC1CCN(C)CC1,/,/,/,/,79%
Cc1ccc(C)c(S(=O)(=O)Nc2ccc3oc(C)c(C(=O)O)c3c2)c1,13µM*,/,?,/,-5%
O=C1C2C3C=CC(C3)C2C(=O)N1CNc1ccc(O)cc1 (configuration not stated),?,?,/,-4%,25µM*
Cc1ccc(S(=O)(=O)N2CCN(c3nc(-c4ccc(F)cc4)nc4cc(Cl)ccc34)CC2)cc1,/,/,12%,2%,/
CNc1cccccc1=S,?,?,-10%,3.5µM*,-2%
COc1ccc(Nc2nc(N3CCCC3)nc3ccccc23)c(OC)c1,?,-15%,50µM*,-2%,52%
Cc1c(NC(=O)C(C)OC(=O)c2sc3ccccc3c2Cl)c(=O)n(-c2ccccc2)n1C (configuration not stated),0%,3%,-9%,-3%,-11%
Cc1ccc(CCNC(=O)c2cc3c(s2)-c2ccccc2OC3)cc1,/,/,?,40µM*,-17%
Cc1ccc2nc(NC(=O)CCCc3nc4ccccc4s3)sc2c1,13%,-13%,-1%,8%,-7%
CCN(C(=O)COC(=O)c1ccc([N+](=O)[O-])o1)c1cccc2ccccc12,-8%,/,28µM*,5%,/
NC(=O)Nc1ccc(/C=C2\C=Cc3ccccc32)cc1,/,/,-17%,/,/
CCCCN(CC)C(=O)CCn1c(=O)c2cccn2c2cccnc21,/,/,-3%,-3%,3%
